Results as given in PubChem BioAssay (Tox21).
Inconclusive results are not listed. Where a call stands in place of a potency, no number is given. Unmarked numbers belong to inactive results. Active and inactive are the calls of the source. Calls follow the shape of the full dose curve.

These compounds were tested against Beta-2 adrenergic receptor (Homo sapiens) (UniProt P07550) (assay: Adrenergic beta2 receptor (ADRB2) small molecule agonists, cell-based qHTS assay (AID 1963593)). Settings: CHO-ADRB2 cells, cAMP HTRF, 30 min; series mostly up to 92.4 µM.
Excerpt: National Center for Advancing Translational Sciences [NCATS]
Division of Preclinical Innovation [DPI]
U.S. Environmental Protection Agency [EPA]
National Institutes of Environmental Health Sciences [NIEHS]
National Toxicology Program [NTP]
U.S. Food and Drug Administration [FDA]
Beta adrenergic receptors (Beta-ARs) belong to the G-protein coupled receptor (GPCR) superfamily, includes three subtypes - beta1, beta2, and beta3. Beta1-AR is the predominant receptor subtype expressed in the heart, and beta2-AR is expressed in the kidney, lung, blood vessel and in the heart, and beta3 is found in the adipocytes. Beta1 and 2 ARs couple to Gs protein and elevate cyclic adenosine mono phosphate (cAMP), which activates protein kinase A and leads to the downstream signaling responsible for the physiological actions. Beta-AR agonists or antagonists are the most prescribed therapeutic agents for heart failure and asthma, and these were one of the first target receptors for the rational drug design. Tox21 10K compound library was screened using the cAMP-Gs dynamic assay (Cisbio Bioassays, Shelton, CT) to identify agonists/antagonists of the Gs-coupled human adrenergic, beta2 receptor (ADRB2) in the CHO-ADRB2 cell line (Codex BioSolutions, Inc. Gaithersburg, MD), which stably over-expresses ADRB2. The principle of cAMP-Gs dynamic assay is based on HTRF technology, which facilitates the fluorescence resonance energy transfer (FRET) between donor Europium cryptate and acceptor d2-labeled cAMP. The cAMP generated within cells competes with the red acceptor, d2-labled cAMP, for binding to the monoclonal anti-cAMP-cryptate (Europium donor). An increase in intracellular cAMP leads to the disruption of FRET signal, and the signal is inversely proportional to the cAMP concentration. Isoproterenol HCl (Sigma-Aldrich, St. Louis, MO) was used as a positive control in the screening.
Tox21 Assay Protocol Summary:
CHO-ADRB2 cells were dispensed at 1,000/well in 4uL assay medium into white/solid 1536-well plates (Greiner Bio-One North America Inc., Monroe, NC) using a Multidrop Combi dispenser (ThermoFisher Scientific, Waltham, MA). The assay plates were incubated at 37C and 5% CO2 for an overnight (18-20hr). Then positive control and test compounds dissolved in DMSO were transferred to the assay plates at 23nL using a Pintool station (Wako, San Diego, CA). Following the compound and positive control transfer, 1uL stimulation mix containing 100uM IBMX and 25uM Ro-20-1724 was added to each well of the assay plates using BioRAPTR Flying Reagent Dispenser (FRD, Beckman Coulter, Brea, CA). The assay plates were incubated at room temperature for 0.5hr. Then 2.5ul each d2-labled cAMP and anti-cAMP-cryptate solutions were added separately to each well of the assay plates using an FRD and the assay plates were incubated at room temperature for 1hr.

Chain of Beta-2 adrenergic receptor (Homo sapiens) (P07550 whole entry, looked up): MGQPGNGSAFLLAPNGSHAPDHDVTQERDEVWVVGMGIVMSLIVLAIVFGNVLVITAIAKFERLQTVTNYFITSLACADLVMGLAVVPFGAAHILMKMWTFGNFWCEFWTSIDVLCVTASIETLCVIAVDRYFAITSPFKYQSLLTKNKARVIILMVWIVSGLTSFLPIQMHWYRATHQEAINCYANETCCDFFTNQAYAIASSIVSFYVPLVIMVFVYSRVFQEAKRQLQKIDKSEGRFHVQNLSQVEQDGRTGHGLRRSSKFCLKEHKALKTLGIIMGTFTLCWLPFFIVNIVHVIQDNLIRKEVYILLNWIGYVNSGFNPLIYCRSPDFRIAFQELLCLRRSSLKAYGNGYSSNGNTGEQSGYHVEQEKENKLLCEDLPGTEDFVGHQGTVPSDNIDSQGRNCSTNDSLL

| SMILES | Potency | activation |
| --- | --- | --- |
| CCCc1ccccc1 | inactive | – |
| Cc1cccc(S(=O)(=O)O)c1C | inactive | – |
| Cc1cccc(N(C)C)c1 | inactive | – |
| CC(C)Nc1ccccc1 | inactive | – |
| CC1=C(O)C(=O)C(C)O1 (stereo not given) | inactive | – |
| CCC(C)C1CCCCC1=O (stereo not given) | inactive | – |
| CC(=O)/C=C/c1ccco1 | inactive | – |
| O=C1OC(=O)c2ccccc21 | inactive | – |
| OCc1c2ccccc2cc2ccccc12 | inactive | – |
| CCCCC(CC)COC(C)=O (stereo not given) | inactive | – |
| CCCC(=O)OCc1ccccc1 | inactive | – |
| CN(Cc1cnc2nc(N)nc(N)c2n1)c1ccc(C(=O)N[C@@H](CCC(=O)O)C(=O)O)cc1 | inactive | – |
| C/C(=C(\CCO)SS/C(CCO)=C(\C)N(C=O)Cc1cnc(C)nc1N)N(C=O)Cc1cnc(C)nc1N | inactive | – |
| C[Si](C)=O | – | 7.37% [at 8.39 µM] |
| Nc1ccc(Cl)c(N)c1 | inactive | – |
| CC(=O)OC/C=C(\C)CC/C=C(\C)CCC=C(C)C | inactive | – |
| CN(C)/N=N/c1nc[nH]c1C(N)=O | inactive | – |
| [Cl][Nd]([Cl])[Cl] | inactive | – |
| NC(=O)c1ccccc1Cl | inactive | – |
| OCCOCCN1CCN(C2=Nc3ccccc3Sc3ccccc32)CC1 | inactive | – |

| SMILES | Potency | activation |
| --- | --- | --- |
| Cc1cc(OCCOCC[N+](C)(C)Cc2ccccc2)ccc1C(C)(C)CC(C)(C)C | inactive | – |
| NC(=O)CCCCC(N)=O | inactive | – |
| NCc1cccc(CN)c1 | inactive | – |
| Nc1ncnc2c1ncn2Cc1c(F)cccc1Cl | inactive | – |
| O=C(OCCOCCO)c1ccccc1Nc1cccc(C(F)(F)F)c1 | inactive | – |
| O=C1CC(c2ccc(Cl)cc2)CC(=O)N1 | inactive | – |
| CCN(C=O)CC | inactive | – |
| COc1ccc(Cl)cc1C | inactive | – |
| CC(C)CCCCCOC(=O)CS | inactive | – |
| CCCCOC(=O)CCCCCCCC(=O)OCCCC | inactive | – |
| O=c1oc2c(O)c(O)cc3c(=O)oc4c(O)c(O)cc1c4c23 | – | -28.3% [at 19 µM] |
| C1=COCCC1 | inactive | – |
| CC(C)CC(C)(O)C#CC(C)(O)CC(C)C (stereo not given) | inactive | – |
| C=CCn1cc[n+](C)c1 | inactive | – |
| CC(C)c1cccc(C(C)C)c1N | inactive | – |
| O=C1CCC(=O)O1 | inactive | – |
| CSc1cnccn1 | inactive | – |
| CCCCOC(=O)CCS | inactive | – |
| Cn1cnc2c(F)c(Nc3ccc(Br)cc3Cl)c(C(=O)NOCCO)cc21 | inactive | – |
| O=c1[nH]c2ccccc2c(=O)n1CCCl | inactive | – |
